The panel holds about 83,000 compounds, 20% with a hit somewhere; the sample as a whole holds those more often.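 The test compound was applied at a single concentration to cells in 96-well plates for 48 hours, and percent growth was recorded.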 Calls of active or inactive are those of the source. How the source made its calls: active means growth percent below 10; inactive means the rest.

In this assay the test system is SK-MEL-2 melanoma. Briefly: NCI-60 one-dose screen, 48 h (100 = growth as untreated, 0 = no growth, -100 = all killed). The following applies: 10 µM unless noted.
With `COc1cc(OC)cc(C2=C3CC[C@@H]4[C@H](CC[C@]5(C)C(=O)CC[C@@H]45)C3=CC3C(O)c4cccnc4N4C(=O)COC234)c1` (stereo not given in full), the growth is 108% (inactive).

Regarding `CC(=O)Cc1nsc(NC(=O)c2cc(-c3cc(Cl)cc(Cl)c3)oc2C)n1`, the growth is 102% (inactive).

As to `CCOC(=O)c1cn2ncnc(Oc3ccc(NC(=O)NC4CCCCC4)c(Cl)c3)c2c1C`, the growth is 103% (inactive).

With `Cc1nnc(NC(=O)c2nc(S(=O)(=O)Cc3ccc(F)cc3)ncc2Cl)s1`, the growth is 89.5% (inactive).

In the case of `C#CCOc1ccc2ncnc(Nc3ccc(NC(=O)CCl)cc3)c2c1`, the growth is -7.65% (active).

As to `CCOC(=O)C#Cc1c(C(=O)OCC)nnn1[C@@H]1O[C@H](CO)[C@H]2OC3(CCCCC3)O[C@H]21`, the growth was 106% (inactive).

`C/C(=N/O)c1ccc(F)cc1`: the growth was 7.9% (active).

Regarding `CCOC(=O)Cn1c(O)c(N=Nc2ccc(S(N)(=O)=O)cc2)c2cc(Br)ccc21`, the growth is 88.8% (inactive).

Turning to `Cc1nc(N2CCOCC2)sc1S(N)(=O)=O`, the growth is 98.6% (inactive).

On to `COc1ccc(OC)c(C(=O)/C=C/c2cc3c(c(OC)c2OC)OCO3)c1`, for which the growth is 83.6% (inactive).

Regarding `O=c1oc2ccccc2cc1C1=NN=C(SCc2ccccc2)SC1`, the growth was 116% (inactive).

`COc1ccc(C(=S)N2CCN(c3ccccc3Cl)CC2)cc1OC`: the growth is 101% (inactive).

Consider `Cc1ccc(/C=C2\CN(C(=O)OC(C)(C)C)C/C(=C\c3ccc(C)cc3)C2=O)cc1`, for which the growth is 83.8% (inactive).

Take `O=C(Nc1nn(-c2ccc(Cl)cc2Cl)nc1-c1ccccc1)c1ccccc1`: the growth was 106% (inactive).

Regarding `CCN(CC)c1ccc(/C=C/C(=O)c2ccc(Nc3nc(Nc4ccccc4)nc(Nc4ccccc4)n3)cc2)cc1`, the growth was 27.9% (inactive).

Take `COC(=O)[C@H]1CCCN1C[C@@H](O)CN1C(=O)/C(=C\c2cc(OC)c(OC)c(OC)c2)c2ccccc21`: the growth is 94.3% (inactive).

On to `CN(C)c1ccc(Nc2cc(-c3cccc(OC(F)(F)F)c3)nc3ccc(N4CCCC4)cc23)cc1`, for which the growth was 106% (inactive).

Regarding `O=C(Nc1cc(Cl)ccc1O)c1ccc(Nc2ccnc(C(F)(F)F)c2)cc1`, the growth is 41.4% (inactive).

In the case of `COc1cc(OC)c2sc(-c3ccc(-n4cncc4-c4ccc(OC)c(OC)c4)cc3)nc2c1`, the growth was 33.5% (inactive).

`O=C1c2cccnc2C(=O)c2c1c(C(=O)NCCCN1CCCCC1)c1ccccn21`: the growth was -40.3% (active).

As to `CCOC(=O)c1ccc2[nH]c(O)c(C(=Nc3ccc(N(C)C(=O)CN4CCN(C)CC4)cc3)c3ccccc3)c2c1`, the growth was -59.2% (active).

Regarding `CCN1C(=O)N(CC)C2C1NN=c1s/c(=C\c3cccc([N+](=O)[O-])c3)c(=O)n12` (stereo not given), the growth is 43.4% (inactive).

Regarding `CC1=C(Nc2ccc(N3CCN(C)CC3)cc2)C(=O)c2cncnc2C1=O`, the growth was 109% (inactive).

As to `O=C1Nc2ccc(Br)cc2/C1=N/c1n[nH]c(=S)s1`, the growth was 105% (inactive).

On to `CCN(c1ccc(Cl)cc1)c1nc(-c2ccc([N+](=O)[O-])cc2)cs1`, for which the growth was 101% (inactive).

As for `C=C(C)[C@@H]1CC[C@]2(C)[C@H](CC=C3[C@@H]4[C@H](C)[C@@H](C)CC[C@]4(CO)CC[C@]32C)[C@@]1(C)CCCN`, the growth is -24.7% (active).

Regarding `O=C(/C=C(/C=C/c1cccc2[nH]ccc12)OB(F)F)/C=C/c1cccc2[nH]ccc12`, the growth was -57.9% (active).

In the case of `CCN1CC(=O)N(/N=C2\C(=O)Nc3ccccc32)C1=S`, the growth was 92.7% (inactive).

For `CCN1CCN(c2cc(C(=O)Nc3nc(-c4cc(OC)c(OC)c(OC)c4)cs3)cc(C(F)(F)F)c2)CC1`, the growth was 81.4% (inactive).

As to `COc1ccc(-c2nc(/C=C3\SC(=NCc4ccccc4)NC3=O)c3ccccn23)cc1`, the growth was -31.6% (active).

With `CCOC(=O)C(=Cc1cccc(Br)c1)C(=O)OCC`, the growth was 31.7% (inactive).

Turning to `N#CC1=C(N)Oc2c(sc3c(F)cccc23)C1c1ccc(F)cc1` (stereo not given), the growth was -4.03% (active).

As to `CCOc1nc(-c2ccccc2)cc2c(O)c(C(=O)NN)[nH]c(=O)c12`, the growth was 83.7% (inactive).

Regarding `O=C1c2cccc(NCCN=Cc3cc(O)ccc3O)c2C(=O)c2c(NCCN=Cc3cc(O)ccc3O)cccc21`, the growth was 20.9% (inactive).

As for `C=CCn1cc(-c2nc3ccccc3s2)c2cc(-c3ccc4c5c(cccc35)C(=O)N(N)C4=O)ccc21`, the growth is 102% (inactive).

`CCOC(=O)CNP(=O)(OC[C@@H](Cc1ccccc1)NC(=O)c1cc2ccccc2s1)Oc1ccccc1` (stereo not given in full): the growth is 75.9% (inactive).

On to `CCC(=C(c1ccc(OCCN2CCCC2)cc1)c1ccc(OCCN2CCCC2)cc1)c1ccc(Cl)cc1`, for which the growth is -28.2% (active).

Turning to `Oc1c(Cl)cc(Cl)c2ccc(Cn3cc(-c4ccc(C(F)(F)F)cc4)nn3)nc12`, the growth was 95.4% (inactive).

For the compound `O=C(NCCCCNC(=O)OCc1ccc2c(Cl)cc(Cl)c(O)c2n1)OCc1ccc2c(Cl)cc(Cl)c(O)c2n1`, the growth is 29.6% (inactive).

Regarding `CCN(CC)CCNC(=O)c1cn2ncnc(Oc3ccc(NC(=O)Nc4ccc(Cl)c(C(F)(F)F)c4)c(F)c3)c2c1C`, the growth is -36.9% (active).

For the origin of these results see PubChem BioAssay (NCI).
